Bioassay records (PubChem)
In the library only some 8% were active in any assay of this set; here they are far more common.
Lassa entry: Lassa virus entry inhibition; AID 720533; 18,000 tested, 4.1% active; Potency, µM (highest dose often 49.2 µM), for inactives: at the top dose activity change, negative = inhibition, hits mostly inhibitors; Lassa virus pseudotyped entry inhibition, cell-based qHTS
MARV entry inh: blocks Marburg virus binding or cell entry | Potency, µM (titrated, usually from 49.2 µM), for inactives: at the top dose activity change, negative = inhibition, most hits filed as inhibitors | 18,000 tested, 6.5% active | Marburg virus pseudotype entry/binding inhibition, cell-based | AID 720532
Active calls of the source: *; ! = not active in a repeat; [ ] = another dose, or the depositor's remark. The call rests on the fitted dose curve; tested in HEK293 cells. On the % scale 0 is the no-effect control and ±100 the full control effect; potency means the concentration at half of the fitted maximal effect.

Results for CN1CCc2cc3c(cc2[C@@H]1O)OCO3 ?
Lassa entry: -1.6%[17.8 µM]; MARV entry inh: -24.3%[17.8 µM]

What do the screens show for `CC(C(O)c1ccc(O)cc1)N1CCC(Cc2ccccc2)CC1` (stereo unspecified)?
Lassa entry: -18.8%; MARV entry inh: 10µM*

Results for COC(=O)CC1C(C)(C)C(O)C2CC3=C4C=C(OC)OC(c5ccoc5)[C@]4(C)CCC3[C@@]1(C)C2=O (stereo partly specified) ?
Lassa entry: -5.8%; MARV entry inh: -29.0%

What do the screens show for `COC(=O)N[C@H](CC(C)=O)c1ccc(Cl)cc1`?
Lassa entry: -20.9%[8.59 µM]; MARV entry inh: 2.9%[8.59 µM]

What do the screens show for `CN(c1ccc(NC(=O)NCCN2CCOCC2)cc1)c1ccnc(Nc2ccc(CS(C)(=O)=O)cc2)n1`?
Lassa entry: 71.6%; MARV entry inh: -13.4%

What do the screens show for `Fc1ccc([C@H]2CCNC[C@H]2COc2ccc3c(c2)OCO3)cc1`?
Lassa entry: inconclusive; MARV entry inh: 11.2µM*

How did Clc1ccc2nc(-c3ccccc3)[nH]c2c1 do in these assays?
Lassa entry: 8.4%; MARV entry inh: 16.6%

How did COc1cccc(C2(CC(=O)N3CCN(c4ccccn4)CC3)CC(=O)N(C3CCCC3)C2=O)c1 (stereo unspecified) do in these assays?
Lassa entry: -10.6%; MARV entry inh: 9.5%

How did CCOC(=O)C(CCc1ccccc1)NC(C)C(=O)N1CCCC1C(=O)O (stereo unspecified) do in these assays?
Lassa entry: 3.5%; MARV entry inh: 5.7%

Results for Nc1nc2c(ncn2[C@@H]2O[C@H](CO)[C@@H](O)[C@H]2O)c(=O)[nH]1 ?
Lassa entry: -17.1%; MARV entry inh: 6.6%

Results for COc1cc2ncnc(Nc3ccc(Cl)cc3F)c2cc1OC ?
Lassa entry: -0.2%; MARV entry inh: -4.4%

Results for C=C(C)C(=O)c1ccc(OC)cc1 ?
Lassa entry: -17.4%; MARV entry inh: -13.7%

What do the screens show for `COc1cccc([C@H]2Oc3ccc(OC)cc3C(=NO[C@@H](C)c3cc(-c4c(C)cc(C)cc4C)no3)[C@H]2O)c1`?
Lassa entry: 10.2%[8.59 µM]; MARV entry inh: 5.1%[8.59 µM]

How did Cc1cc2oc(=O)cc(-c3ccccc3)c2c(C)c1-c1ccc(CO)cc1 do in these assays?
Lassa entry: 11.2µM*; MARV entry inh: -11.1%

Results for COc1cc(OC)c2c(=O)c(-c3ccccc3)c(C)oc2c1OC ?
Lassa entry: 1.6%; MARV entry inh: 11.6%

How did CC(C)(O)C#Cc1ccc(CN2CCc3nnc(CNC(=O)c4cccc(F)c4)n3CC2)cc1 do in these assays?
Lassa entry: -1.2%; MARV entry inh: 0.7%

What do the screens show for `O=c1[nH]cnc2c1ncn2C1OC(CO)C(O)C1O` (stereo unspecified)?
Lassa entry: 1.7%; MARV entry inh: 9.5%

Results for O=C(/C=C/c1ccc(O)c(O)c1)c1ccc(O[C@@H]2O[C@H](CO)[C@@H](O)[C@H](O)[C@H]2O)c(O)c1O ?
Lassa entry: 1.7%; MARV entry inh: 3.16µM*

How did Cc1ccc2c(Cl)cc(Cl)c(O)c2n1 do in these assays?
Lassa entry: inconclusive; MARV entry inh: 6.31µM*!

What do the screens show for `C[C@@H](O)[C@H]1C(=O)N2C(C(=O)O)=C(SCCN=CN)C[C@H]12`?
Lassa entry: -2.9%[17.8 µM]; MARV entry inh: -14.0%[17.8 µM]

What do the screens show for `CC(=O)c1ccc(OCC(=O)N2CCCCC2)cc1`?
Lassa entry: -0.5%; MARV entry inh: 27.8%

What do the screens show for `C[C@@H]1O[C@H](O[C@H]2C[C@@H](O)[C@@]3(CO)[C@H]4[C@@H](O)C[C@]5(C)[C@@H](C6=CC(=O)OC6)CC[C@]5(O)[C@H]4CC[C@]3(O)C2)[C@@H](O)[C@H](O)[C@@H]1O`?
Lassa entry: 3.16µM*; MARV entry inh: inconclusive

What do the screens show for `CC(C)C[C@H](NC(=O)[C@H](CCc1ccccc1)NC(=O)CN1CCOCC1)C(=O)N[C@@H](Cc1ccccc1)C(=O)N[C@@H](CC(C)C)C(=O)[C@@]1(C)CO1`?
Lassa entry: 11.2µM*; MARV entry inh: inconclusive

What do the screens show for `CCN1C(=O)[C@H]2[C@H]3C(=CC[C@@H]2C1=O)C1(OCCCO1)[C@@H]1O[C@H]1[C@H]3O`?
Lassa entry: 7.5%[8.59 µM]; MARV entry inh: 68.1%[8.59 µM]

Results for N#Cc1cc2c(OCC(O)CN3CCN(C(c4ccccc4)c4ccccc4)CC3)cccc2[nH]1 (stereo unspecified) ?
Lassa entry: 15.8µM*; MARV entry inh: 8.91µM*

Results for CN(C)CCCOc1nn(Cc2ccccc2)c2ccccc12 ?
Lassa entry: -21.8%[17.8 µM]; MARV entry inh: inconclusive

What do the screens show for `C[C@@H]([C@H](O)c1ccc(O)cc1)N1CCC(Cc2ccccc2)CC1`?
Lassa entry: -8.1%; MARV entry inh: inconclusive

Results for Cc1ccc(-c2cc(=O)c3cc(C)ccc3[nH]2)cc1 ?
Lassa entry: inconclusive; MARV entry inh: 25.1µM*

Results for CCN(CC)CCCCN1c2ccccc2Oc2ccc(Cl)cc21 ?
Lassa entry: inconclusive; MARV entry inh: 6.31µM*

How did COC(=O)C1(C(=O)OC)CC2=CC(CC2=O)Cc2ccccc2[C@@H]1C[N+](=O)[O-] (stereo partly specified) do in these assays?
Lassa entry: -5.8%; MARV entry inh: 2.4%

Results for Cc1ccc(C(=O)Nc2cccc(-c3nc(CNC(=O)c4ccc5ccccc5n4)c(C)o3)c2)s1 ?
Lassa entry: -25.2%; MARV entry inh: -19.1%

Results for CN(C(=O)Cc1ccc(Cl)c(Cl)c1)[C@H](CN1CCCC1)c1ccccc1 ?
Lassa entry: 20µM*; MARV entry inh: 7.08µM*

What do the screens show for `CCSc1ccc2c(c1)N(CCCN1CCN(C)CC1)c1ccccc1S2`?
Lassa entry: -17.3%[17.8 µM]; MARV entry inh: inconclusive

What do the screens show for `CC(=O)[C@@]1(O)CC[C@H]2[C@@H]3CCC4=CC(=O)CC[C@]4(C)[C@H]3CC[C@@]21C`?
Lassa entry: -29.8%; MARV entry inh: -5.8%

What do the screens show for `CCOCC(O)COc1ccc(NC(=O)CC[S+](C)C)cc1` (stereo unspecified)?
Lassa entry: -9.4%; MARV entry inh: 3.9%

Results for CCC(C)[C@H]1O[C@]2(C=C[C@@H]1C)C[C@@H]1C[C@@H](C/C=C(\C)[C@@H](O[C@H]3C[C@H](OC)[C@@H](O[C@H]4C[C@H](OC)[C@H](NC(C)=O)[C@H](C)O4)[C@H](C)O3)[C@@H](C)/C=C/C=C3\CO[C@@H]4[C@H](O)C(C)=C[C@@H](C(=O)O1)[C@]34O)O2 (stereo partly specified) ?
Lassa entry: 12.6µM*; MARV entry inh: 8.91µM*

Results for Cc1nnc2n1-c1sc(CCC(=O)N3CCOCC3)cc1C(c1ccccc1Cl)=NC2 ?
Lassa entry: -16.4%; MARV entry inh: 10.7%

How did Cc1c(N)nc([C@H](CC(N)=O)NC[C@H](N)C(N)=O)nc1C(=O)N[C@H](C(=O)N[C@H](C)[C@@H](O)[C@H](C)C(=O)N[C@H](C(=O)NCCc1nc(-c2nc(C(=O)NCCCCN=C(N)N)cs2)cs1)[C@@H](C)O)[C@@H](O[C@@H]1O[C@@H](CO)[C@@H](O)[C@H](O)[C@@H]1O[C@H]1O[C@H](CO)[C@@H](O)[C@H](OC(N)=O)[C@@H]1O)c1cnc[nH]1 do in these assays?
Lassa entry: 3.16µM*; MARV entry inh: 3.98µM*

What do the screens show for `OC[C@H]1O[C@@H](n2cnc3c(NC4CCCC4)nc(Cl)nc32)[C@H](O)[C@@H]1O`?
Lassa entry: -16.6%; MARV entry inh: 12.7%

What do the screens show for `COCC=CC1=CC2=CC(=O)C(C)(OC(=O)c3cnc4ccccc4n3)C(=O)C2=CN1CC(C)C` (stereo unspecified)?
Lassa entry: 7.1%[8.59 µM]; MARV entry inh: 6.6%[8.59 µM]

What do the screens show for `CC(C)NCC(O)COc1ccccc1-n1cccc1` (stereo unspecified)?
Lassa entry: 3.9%; MARV entry inh: inconclusive
